Values without a mark were called inactive. Active and inactive are the calls of the source. Calls follow the shape of the full dose curve.
Each compound was assayed against Gonadotropin-releasing hormone receptor (Homo sapiens) (UniProt P30968) (assay: Human gonadotropin-releasing hormone receptor (GnRHR) small molecule agonists, calcium flux assay in GnRHR-HEK293 cells (AID 1920063; also: nearly all actives have a fitted effect of over 35% in size)). Settings: calcium flux fluorescence, agonist mode; series mostly up to 57.6 µM; activity change: at the top concentration.
From the text: National Center for Advancing Translational Sciences [NCATS]
Division of Preclinical Innovation [DPI]
U.S. Environmental Protection Agency [EPA]
National Institutes of Environmental Health Sciences [NIEHS]
National Toxicology Program [NTP]
U.S. Food and Drug Administration [FDA]
Gonadotropin-releasing hormone receptor (GnRHR) is a G-protein-coupled receptor (GPCR) and acts (through phospholipase C) to increase intracellular inositol trisphosphate and then release intracellular calcium stores. Cell-based GnRHR-Hek293 calcium influx assay is using HEK293 cells that have been genetically engineered to express the human GnRHR, which activity can be measured by calcium signaling. A compound/drug can activate (agonist) GnRHR that can be monitored by levels of intracellular calcium.
GnRHR-HEK293 cells developed by Codex Corp contain human GnRHR reporter gene, which was stably integrated into HEK 293 cells. The compound activation can be detected by fluorescence intensity via calcium flux assay. This cell line has been used to screen the Tox21 10K compound library to identify GnRHR agonists.
GnRHR-Hek293 cells were dispensed at 1500cells/4uL/well in 1536-well black wall/clear bottom plates using a multidrop dispenser. After the assay plates were incubated at a 37 C/5% CO2 incubator for 18 hours, 4 uL of Calcium Dye Solution was added to each well. The plates were incubated at 37 C for 1 hour. For agonist mode, 23 nL of compounds dissolved in DMSO, positive controls or DMSO only was transferred to the assay plate by a pin tool station. The fluorescence intensity in the plates was measured using FDSS 7000EX kinetic plate reader with a filter set of Ex/Em=480/540 for 3 min at 1 sec intervals. Each test compound was measured at 15 concentrations and in triplicates.
% is scaled to controls: 0 for no effect and ±100 for the full control effect.

Chain of Gonadotropin-releasing hormone receptor (Homo sapiens) (P30968 whole entry, looked up): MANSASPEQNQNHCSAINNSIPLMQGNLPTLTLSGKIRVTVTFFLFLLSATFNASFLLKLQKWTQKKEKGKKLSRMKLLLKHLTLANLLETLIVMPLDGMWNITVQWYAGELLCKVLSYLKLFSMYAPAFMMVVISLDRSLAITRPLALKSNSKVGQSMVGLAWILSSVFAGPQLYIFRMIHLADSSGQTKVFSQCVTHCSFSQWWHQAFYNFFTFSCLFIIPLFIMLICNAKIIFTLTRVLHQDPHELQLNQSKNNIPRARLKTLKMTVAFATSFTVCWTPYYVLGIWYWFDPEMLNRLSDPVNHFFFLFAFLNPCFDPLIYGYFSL

Structure (SMILES)	activity change	Potency
C=C(C)[C@@H]1CC[C@@H](C)C[C@@H]1O	-0.914%	
CCCCC1CCC(=O)O1 (stereo not given)	-0.968%	
COC(=O)/C=C/c1ccccc1		inactive
CCCCC(C)C(=O)O (stereo not given)	-0.648%	
C=C(C)C(=O)OCCC(C)OC(=O)C(=C)C (stereo not given)	-0.919%	
C/C(=N\O)[C@@H](C)NCC(C)(C)CN[C@H](C)/C(C)=N/O	-0.0625% [at 26.4 µM, hits give high values]	
C=CCc1cc(OC)c(O)c(C(=O)NCCO)c1	-0.565% [at 26.4 µM, hits give high values]	
Cc1ccc(S(=O)(=O)NC(=O)NC2CCCCCCC2)cc1	-1.18% [at 26.4 µM, hits give high values]	
Nc1ccc(S(=O)(=O)Nc2ccc(Cl)nn2)cc1	-0.0128% [at 26.4 µM, hits give high values]	
CC(C)(C)c1ccc(O)c(C(C)(C)C)c1	15.4%	
C=CCOc1cc(Cl)ccc1C(=O)NCCN(CC)CC	0.0075% [at 26.4 µM, hits give high values]	
COS(=O)(=O)O	-1.56%	
C=CCCCCCCCC	0.0095%	
CC1(C)C(O)C(C)(C)C1O (stereo not given)	0.531%	
OC[C@H]1O[C@@H]2O[C@H]3[C@H](O)[C@@H](O)[C@@H](O[C@H]4[C@H](O)[C@@H](O)[C@@H](O[C@H]5[C@H](O)[C@@H](O)[C@@H](O[C@H]6[C@H](O)[C@@H](O)[C@@H](O[C@H]7[C@H](O)[C@@H](O)[C@@H](O[C@H]1[C@H](O)[C@H]2O)O[C@@H]7CO)O[C@@H]6CO)O[C@@H]5CO)O[C@@H]4CO)O[C@@H]3CO		inactive
CC(=O)O[C@@H]1C[C@@H]2CC[C@@]1(C)C2(C)C	-0.811%	
CCCC(=O)Nc1ccc(O)c(C(C)=O)c1	-0.211% [at 26.4 µM, hits give high values]	
Cc1ccc(C(C)(C)O)cc1	-0.0129%	
O=S(=O)(O)c1ccc(N=Nc2c(O)ccc3cc(S(=O)(=O)O)ccc23)cc1		inactive
COCCOCCOCCOCCOC	0.992%	

Structure (SMILES)	activity change	Potency
CC(=O)N[C@@H](CC(C)C)C(=O)O	0.21% [at 26.4 µM, hits give high values]	
Cc1ccc(C=O)cc1	-0.252% [at 26.4 µM, hits give high values]	
COc1cc(CCC(C)=O)ccc1O	-0.133%	
O=c1[nH]c2ccc(Cl)cc2o1	-2.04%	
CC(=O)OC[C@H]1O[C@@H](OC(C)=O)[C@H](OC(C)=O)[C@@H]1OC(C)=O	-0.806% [at 26.4 µM, hits give high values]	
C=CC(=O)CC	0.345%	
O=C1NCCN1CCO	1.23%	
O=[N+]([O-])c1ccc(F)cc1F	1.01%	
CCN(CC)CCNC(=O)c1ccc(NC(C)=O)cc1	-0.445% [at 26.4 µM, hits give high values]	
CC(C)OC(=O)CCCCC(=O)OC(C)C	-0.0601%	
Cc1ncc(CO)c(CN)c1O	0.118% [at 26.4 µM, hits give high values]	
Nc1cc(-c2ccncc2)c[nH]c1=O		inactive
CCOc1ccccc1OCC	-0.36%	
CN1N=C(C(N)=O)CCC1=O	-1.24% [at 26.4 µM, hits give high values]	
CC(c1cc2ccccc2s1)N(O)C(N)=O (stereo not given)		inactive
[K+]	0.0048%	
CCOC(OCC)C(=O)c1ccccc1	-1.15%	
CC(S)C(=O)NCC(=O)O (stereo not given)	-1.55% [at 26.4 µM, hits give high values]	
Oc1cccc2ccccc12		inactive
Oc1ccc(OCc2ccccc2)cc1		inactive

Source: PubChem BioAssay (Tox21)
